HPGD block: inhibitors of human 15-hydroxyprostaglandin dehydrogenase (HPGD) | P15428 | purified HPGD, NADH fluorescence kinetic, PGE2 substrate | Potency, µM, inactives show at the highest dose activity change, negative = inhibition, hits mostly inhibitors | hit rate 4.3% among 150,000; active means well fitted inhibition curve with a large enough effect, not every such curve was filed as active; inconclusive means small, poorly fitted or top-dose-only effect, or another doubt; inactive means no such curve, though single readings can be large or run the other way; further: potency means the concentration at half of the fitted maximal effect; on the % scale 0 is the no-effect control and ±100 the full control effect
Target sequence (P15428 whole entry, looked up): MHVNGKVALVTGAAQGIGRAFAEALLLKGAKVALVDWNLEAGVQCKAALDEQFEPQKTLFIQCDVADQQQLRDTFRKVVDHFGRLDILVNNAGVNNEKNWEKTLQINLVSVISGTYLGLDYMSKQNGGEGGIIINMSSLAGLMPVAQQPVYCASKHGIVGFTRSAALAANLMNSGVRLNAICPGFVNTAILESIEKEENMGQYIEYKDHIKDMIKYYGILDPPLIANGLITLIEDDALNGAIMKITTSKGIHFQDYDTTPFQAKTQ
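20 nM HPGD preincubated 15 min at room temperature with compound in 50 mM Tris-HCl pH 8, 0.01% Tween 20. Started with 1 mM NAD+ and 30 uM prostaglandin E2; NADH fluorescence (360/450 nm) read 5 times over 30-s intervals, last minus first.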
HTT aggregate: mutant huntingtin aggregation inhibition. PC12 HttQ103-GFP aggregates, Acumen cytometry, 40 h. Potency, µM (doses to about 46.1 µM), for the others: at the top dose activity change, negative = inhibition, actives largely listed as inhibitors. hit rate 1.1% among 220,000. AID 1688; further: potency means the concentration at half of the fitted maximal effect; on the % scale 0 is the no-effect control and ±100 the full control effect; nearly all actives have a fitted effect of over 60% in size
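Huntingtin Q103 exon 1–GFP aggregates in induced PC12 cells (100 nM tebufenozide) were quantified by cytometry from lysates, with compounds dosed in titration.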
ALDH1A1 block: ALDH1A1 (human) enzyme inhibition; P00352; Purified ALDH1A1, NADH fluorescence, propionaldehyde substrate; Potency, µM (top dose mostly 75.3 µM), inactives show at the highest dose activity, negative = inhibition, most hits filed as inhibitors; hit rate 7.3% among 220,000; AID 1030; active means well fitted inhibition curve with a large enough effect, not every such curve was filed as active; inconclusive means small, poorly fitted or top-dose-only effect, or another doubt; inactive means no such curve, though single readings can be large or run the other way;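 further: potency means the concentration at half of the fitted maximal effect; plate controls were no enzyme wells and a reference inhibitor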
CBFb-RUNX1 inh: CBF-beta/RUNX1 interaction disruption; Q01196+Q13951; AlphaScreen CBFb-His/RUNX1-biotin binding, biochemical; Potency, µM (doses to about 59.8 µM), for inactives: at the top dose activity, negative = inhibition, hits mostly inhibitors; 230,000 tested, under 10 active; AID 1477; further: % of control where 0% means no effect
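His-tagged CBF-beta and biotinylated RUNX1 (30 nM each) were premixed 20 min at room temperature, exposed to compound for 15 min, then given nickel-chelate and streptavidin AlphaScreen beads (50 ng each). After 90 min, AlphaScreen signal was read.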
PNC inhibitor: perinucleolar compartment assembly inhibition; PC3M PTB-GFP, PNC prevalence imaging, 16 h; active compounds read low; activity change (PNC), negative = inhibition, % at 10 µM; hit rate 3.1% among 140,000; AID 2417;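 active means readout at or below -70, meaning at least 70% loss of cells showing the perinucleolar compartment, a nuclear body marking cancer cells; inconclusive means readout between -30 and a set limit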;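 further: plate controls were DMSO wells for no effect and camptothecin positive control wells for full effect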
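Read-out is percentage of cells bearing a perinucleolar compartment, from automated 20x imaging of fixed, Hoechst-stained PC3M PTB-GFP cells. Cells were seeded 4 h, then exposed 16 h to compound (23 nl of library stock) in duplicate plates.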
HTT ATP protect: cytoprotection in Huntington HTT-Q103 PC12 cell model. PC12 HTT-Q103 induced, cytoprotection, ATP luminescence, 40 h. Potency, µM (titrated, usually from 56.4 µM), for the others: cytoprotection (ATP increase), hits mostly activators. hit rate 0.14% among 230,000. AID 1471; further: potency means the concentration at half of the fitted maximal effect; % of control where 0% means no effect; nearly all actives have a fitted effect of over 45% in size
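Compounds were screened for protection of PC12 cells against cell death after tebufenozide induction (100 nM final) of mutant Huntingtin exon 1 (Q103) fused to GFP.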
Active calls of the source: *; ? = inconclusive; nt = no result shown; [ ] = dose if it differs, or a comment. A selection: hits, their analogues and other compounds. The true share with any hit is near 11%. Unless noted, the call rests on the fitted dose curve; in most records, active means well fitted curve in the direction sought with a large enough effect; inconclusive means small, poorly fitted or top-dose-only effect, or another doubt; inactive means no such curve, though single readings can be large; an effect the other way counts as inactive or inconclusive.

SMILES	HPGD block	HTT aggregate	ALDH1A1 block	CBFb-RUNX1 inh	PNC inhibitor	HTT ATP protect
CCC(=O)Nc1sc(C(=O)OC)c(C)c1C(=O)OC	22µM*	-9%	?	4%	?	-9%[10 µM]
C=CC(c1ccccc1)C(C(=O)c1ccccc1)N(C)C (configuration not stated)	nt	15%	-10%	-2%	nt	-16%
CC(C)(C)c1ccc(NC(=O)N2CCCN(c3ccc([N+](=O)[O-])cn3)CC2)cc1	nt	20%[9.22 µM]	16µM*	1%	nt	2%[10 µM]
O[C@@H](c1cc(-c2ccc(Cl)cc2)nc2ccccc12)C1CCCCN1 (some centres not stated)	-5%	nt	3%[13.5 µM]	nt	nt	nt
O=C(CSc1nc2sc3c(c2c(=O)n1Cc1ccco1)CCC3)N1CCc2ccccc21	nt	nt	nt	nt	nt	12%
CCC(=O)/C=C1/Sc2ccccc2N1CC	28µM*	7.1µM*	3.5µM*	2%	4	3%[10 µM]
Cc1ccc(C(=O)CSc2nc3cccnc3n2C)cc1	-17%	8%	?	4%	?	10%[10 µM]
COc1ccc2c(c1)[nH]c1c(N3CCN(Cc4ccc5c(c4)OCO5)CC3)ncnc12	?	8.9µM*	-6%	-18%	19	-100%
CCNc1nc(NCC)nc(N(C#N)CCOc2ccccc2)n1	nt	nt	?	-10%	nt	nt
CC(NC(=O)C1CCCN1C(=O)CN)C(=O)O (configuration not stated)	nt	nt	nt	1%	nt	nt
CN1CC[C@@]2(CCCN(C(=O)c3cccn3C)C2)C1	-1%	nt	7%	nt	nt	-36%
CCN(CC)C[C@@H](O)c1ccc2ccc3ccccc3c2c1	-1%	nt	10%[13.5 µM]	nt	nt	11%[10 µM]
COc1ccc(-c2nc3ccccc3c(=O)n2CCOc2ccccc2C)cc1	-27%	15%	?	3%	-121*	-1%[10 µM]
CCOC(=O)/C(=C/c1ccccc1)NC(=O)c1ccco1	-9%	4%	-7%	-2%	-81*	0%[10 µM]
COc1cc(OC)cc(C(=O)Nn2cc(C(=O)Nc3c(F)cccc3F)c3ccccc3c2=O)c1	-5%	15%	11%	-5%	-113*	nt
O=C1CC[C@H](NC(=O)c2ccccc2)C(=O)N1	-11%	nt	10%[13.5 µM]	nt	nt	-8%[10 µM]
O=C(O)C/C=C(\NC(=O)OCc1ccccc1)C(=O)OCc1ccccc1	nt	-2%	0.28µM*	5%	nt	1%
CSc1nnnn1-c1ccc(C(=O)O)cc1	nt	6%	0%	7%	19	15%
COc1cccc(N2CCN(C(=S)NCCc3ccccc3)CC2)c1	-3%	-24%	-4%	4%	-92*	-1%[10 µM]
COc1ccc(-n2c(C)cc(C(=O)COc3ccc(C)nc3[N+](=O)[O-])c2C)cc1	-12%	6%	?	-29%	-15	-4%[10 µM]
COc1cccc(CC(=O)N2CCc3nc(-c4ccccc4)c4c(c3C2)CO[C@@H](C)C4)c1	-4%	nt	12%[13.5 µM]	4%[13.1 µM]	nt	-14%[10 µM]
COc1ccc(NC(=O)c2ccccc2NC(=O)c2ccco2)c(OC)c1	-10%	-1%	7%	-2%	?	-29%
O=C1CSC(=Nc2ccccc2)N1Cc1ccccc1	nt	4%	-4%	10%	nt	?
Oc1ccc(C=Nc2ccc(N3CCOCC3)cc2)c(O)c1	-13%	29%	-12%	-19%	16	-21%
Cc1ccc(S(=O)(=O)N/N=C\c2ccc([N+](=O)[O-])o2)cc1	-19%	?	?	9%	-112*	-9%[10 µM]
SMILES	HPGD block	HTT aggregate	ALDH1A1 block	CBFb-RUNX1 inh	PNC inhibitor	HTT ATP protect
Cc1ccc(N2NC(=O)/C(=C\c3cc4c(cc3[N+](=O)[O-])OCO4)C2=O)cc1C	4µM*	23%	18µM*	?	30	nt
Clc1ccc(-c2ccc(C=Nc3ccc(N4CCOCC4)cc3)o2)c(Cl)c1	nt	9%	-4%	-6%	nt	-10%
COc1ccccc1CN1CCCC2(CCN(C(=O)c3cccn3C)CC2)C1	-10%	nt	8%	nt	nt	?
CCc1nnc(NC(=O)c2c(O)c3cccc4c3n(c2=O)CC4)s1	-18%	-4%	5%	1%	3	-33%[10 µM]
CNC(=S)N1CCN(c2cccc(OC)c2)CC1	-18%	4%	-11%	-1%	49	5%
Cc1cc(C(=O)COC(=O)Cc2n[nH]c(=O)c3ccccc23)c(C)n1-c1cccc(C(F)(F)F)c1	-24%	7%	7.9µM*	-9%	-18	-22%[10 µM]
CCCCNS(=O)(=O)c1ccc(NC(=O)C(Sc2ccccc2)c2ccccc2)cc1 (configuration not stated)	-4%	?	18%	5%	21	7%[10 µM]
CC1(C)CC(=O)c2sc(NC(=O)CN3CCOCC3)nc2C1	-6%	-11%	20µM*	5%	16	-7%
O=C(Nc1nnc(CSCc2ccccc2F)s1)c1cccc([N+](=O)[O-])c1	?	?	25µM*	-16%	-100*	17%[10 µM]
Cc1cc(C)cc(Oc2ccccc2/C=N\O)c1	22µM*	9%	7%	2%	?	-18%[10 µM]
CCN(CC)S(=O)(=O)c1ccc(C(=O)NCc2n[nH]c(=S)n2-c2ccccc2OC)cc1	-13%	11%	?	-2%	18	25%
COc1ccc(C(C(=O)NC2CCCC2)N(CCN(C)C)C(=O)c2snc(C(N)=O)c2N)cc1 (configuration not stated)	?	-12%	?	6%	-114*	7%[10 µM]
CCOc1ccc(OCC)c(S(=O)(=O)N2CCOCC2)c1	nt	-4%[9.22 µM]	-3%	5%	nt	14%[10 µM]
O=c1[nH][nH]c(=S)n1C1CCCCC1	nt	-13%[9.22 µM]	1.3µM*	-2%	nt	-23%[10 µM]

Screening data (PubChem)
